# The list is not random: actives were taken first. Their share in the collection is about 5.9%.
# VP16 counter: counter-screen for ROR gamma inhibitors: Gal4-VP16 reporter; Drosophila S2 Gal4-VP16 UAS-luciferase, luminescence, 20 h; Potency, µM (series often up to 53.6 µM), for inactives: at the highest dose activity, negative = inhibition, most hits filed as inhibitors; 310,000 compounds, 3.5% hits; AID 2546;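 note: Gal4-VP16 expression switched on by copper sulfate through the metallothionein promoter; % is set by controls: 0 for no effect and ±100 for the full control effect; nearly all actives have a fitted effect of over 50% in size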
# GLP-1R inv ag: acts as inverse agonist at human GLP-1 receptor; HEK293 GLP-1R CRE-luciferase, luminescence, 24 h; GLP-1R form is constitutively active; Potency, µM (doses to about 38.3 µM), inactives show at the highest dose activity change, negative = inhibition, hits mostly inhibitors; 410,000 compounds, 1.6% hits; P43220; note: % is set by controls: 0 for no effect and ±100 for the full control effect; nearly all actives have a fitted effect of over 55% in size
#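 Stable HEK293 clone (constitutively active GLP-1R + cAMP-response luciferase); 200 cells/uL plated, 12 h pre-culture, compound 24 hr, 37 deg C/5% CO2; detection reagent 12 min RT; luminescence.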
# GLP-1R agonist: GLP-1 receptor (human) agonism; 380,000 compounds, 0.007% hits; Potency, µM (highest dose often 45.6 µM), without a hit: at the top dose activation, hits mostly activators; P43220; HEK293 GLP-1R CRE-luciferase, luminescence, 4-6 h; cells express a hypersensitive GLP-1R form; note: % of control where 0% means no effect
# RORgamma inh: blocks mouse ROR gamma transcriptional activity; Drosophila S2 Gal4-RORgamma UAS-luciferase reporter, 20 h; Potency, µM (series often up to 53.6 µM), inactives show at the highest dose activity change, negative = inhibition, most hits filed as inhibitors; 310,000 compounds, 5.4% hits; AID 2551; note: % is set by controls: 0 for no effect and ±100 for the full control effect; nearly all actives have a fitted effect of over 60% in size
# Target sequence (P51450 whole entry, looked up, the tested form may be a part): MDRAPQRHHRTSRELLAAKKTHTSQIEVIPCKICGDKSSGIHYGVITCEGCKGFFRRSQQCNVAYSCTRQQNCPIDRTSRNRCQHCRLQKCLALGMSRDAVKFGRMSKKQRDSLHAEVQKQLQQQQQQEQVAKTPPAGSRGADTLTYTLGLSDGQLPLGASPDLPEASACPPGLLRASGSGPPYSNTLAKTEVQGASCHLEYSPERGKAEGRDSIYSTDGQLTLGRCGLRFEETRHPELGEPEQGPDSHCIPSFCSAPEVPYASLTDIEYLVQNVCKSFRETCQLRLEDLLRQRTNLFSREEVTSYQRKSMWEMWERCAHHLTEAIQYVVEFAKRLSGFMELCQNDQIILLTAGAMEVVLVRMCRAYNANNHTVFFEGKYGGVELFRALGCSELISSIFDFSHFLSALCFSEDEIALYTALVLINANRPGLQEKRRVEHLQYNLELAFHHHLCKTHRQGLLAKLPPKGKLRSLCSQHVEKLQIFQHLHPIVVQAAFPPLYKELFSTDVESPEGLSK
#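 Compounds are pin-transferred onto Drosophila Schneider cells expressing a copper-inducible Gal4–ROR gamma transactivation domain fusion. After 1 hr, copper sulfate is added to 700 uM final; luciferase is read 20 hr later.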
# GLP1R cytotox: cytotoxic in the GLP-1 receptor inverse agonist counter-screen. HEK293 cAMP-luciferase reporter cells, luminescence, 24 h. Potency, µM (highest dose often 38.3 µM), without a hit: top-dose activity change, negative = inhibition, actives largely listed as inhibitors. 410,000 compounds, 0.13% hits;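 note: loss of luciferase light is scored as toxicity; % is set by controls: 0 for no effect and ±100 for the full control effect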
#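 1536-well qHTS counterscreen of the MLSMR; 200 cells/uL, 12 h pre-incubation, 23 nL cpd, 24 h at 37 deg C 5% CO2, luciferase detection reagent, 12 min RT, luminescence. Inhibition = undesired.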
# * marks the source's active call; other numbers are inactive results; i = inactive; ? = inconclusive; / = not tested or not shown; ! = not confirmed by another sample; [ ] = remark or other dose. Calls come from the whole dose curve; as a rule, active = well fitted curve in the direction sought with a large enough effect; inconclusive = small, poorly fitted or top-dose-only effect, or another doubt; inactive = no such curve, though single readings can be large; an effect the other way counts as inactive or inconclusive. Potency is the fitted concentration of half-maximal effect.
SMILES,VP16 counter,GLP-1R inv ag,GLP-1R agonist,RORgamma inh,GLP1R cytotox
COc1ccc(-n2c(COc3ccccc3)nnc2SCC(N)=O)cc1,-3%,2%,-1%,6%,8%
COc1ccc(OC)c(S(=O)(=O)Nc2ccc(Oc3ccccc3)cc2)c1,6.3µM*,?,10%,?,2%
c1cnc2ccc3ncccc3c2c1,1%,52%,1%,-9%,1%
c1ccc(-c2cn3c4c(sc3n2)CCCC4)cc1,6.3µM*,?,-7%,3.5µM*,-13%
O=C(NC(=S)Nc1ccc(N2CCOCC2)cc1)c1ccc2c(c1)OCCO2,?,?,2%,8.9µM*,-26%
COC(=O)[C@@]1(Cc2ccc(OC)cc2)[C@H]2c3cc(C(=O)N(C)C)n(CCc4c[nH]c5ccc(O)cc45)c3C[C@H]2CN1C(=O)c1ccccc1,14%,/,/,28%,/
COc1ccc(-c2cn(-c3ccccc3)c(=S)[nH]2)cc1OC,11µM*,14%,5%,5.6µM*,0%
COc1cccc(NC(=O)c2ccc3nc(Cc4ccccc4)oc3c2)c1,/,10µM*,/,/,?
COCCNC(=O)C1(C(F)(F)F)C/C(=C/CCO)CCCO1 (centres undefined),-25%,/,/,0%,/
O=C(CN1c2ccccc2Sc2ccccc21)NNC(=S)Nc1ccc(Cl)cc1Cl,?,-3%,-30%,13µM*,0%
CC(C)CC(=O)/C=C/n1c(=S)oc2ccccc21,11µM*,42%,7%,-96%,?
CN(C)CCNC(=O)C(=O)Nc1ccc2c(c1)N(S(=O)(=O)c1cccs1)CCC2,/,?,12%,/,4.5µM*
CCC(C(=O)NCc1ccc2c(c1)CCN2C(=O)c1ccc(F)cc1)c1ccccc1 (centres undefined),/,-2%,/,/,2%
CCOCCCn1c(SCC(=O)Nc2ccc(F)cc2)nc2c(sc3ccccc32)c1=O,/,3%,/,/,-6%
COc1ccc(S(=O)(=O)Nc2ccc3oc4c(c3c2)C(=O)CC(C)(C)C4)cc1,/,-22%,-2%,/,-8%
CC(C)C(=O)Nc1nc2cc3c(cc2s1)OCO3,?,12%,-1%,58%,-1%
Cc1cccc(CN(CC(=O)N/N=C/c2cccs2)S(=O)(=O)c2ccc(Cl)cc2)c1,-19%,8.9µM*,2%,?,-19%
CCOC(=O)Cc1csc(SCC(=O)Nc2cccc(Cl)c2)n1,6%,-15%,6%,13%,4%
Cc1ccc2cc3cc(C(=O)N(C)c4ccccc4C)oc3nc2c1,/,?,/,/,-3%
CC(C)CC(=O)NNC(=S)Nc1ccc(S(N)(=O)=O)cc1,-3%[10 µM],3%,0%,18µM*,-4%
COCCCNC(=S)Nc1c(C)cc(C)cc1C,?,7%,4%,11µM*,16%
CSc1ncc2c(n1)-c1ccccc1N(Cc1ccc(F)cc1)S2(=O)=O,/,-5%,/,/,-14%
COc1ccc(-c2onc(C)c2C)cc1S(=O)(=O)N(C)Cc1ccccc1,/,-2%,/,/,9%
NNc1nc(-c2ccccc2)c2ccccc2n1,?,9%,10%,7.9µM*,?
C=CCn1c(N)c(C(=O)NCC2CCCO2)c2nc3ccccc3nc21 (centres undefined),?,27%,19%,13µM*,i
SMILES,VP16 counter,GLP-1R inv ag,GLP-1R agonist,RORgamma inh,GLP1R cytotox
CC(C)CCNC(=O)C(c1ccc(O)cc1)N(Cc1cccs1)C(=O)C1COc2ccccc2O1 (centres undefined),-8%,11µM*,-21%,8%[10 µM],?
O=C(NCCc1ccccc1)C(=O)NCC(c1ccc2c(c1)OCO2)N1CCOCC1 (centres undefined),/,17%,/,/,3%
Cc1ccc(-n2c(-c3cc(-c4ccco4)[nH]n3)n[nH]c2=S)c(Br)c1,-4%,21%,6%,8.9µM*,-6%
CCNC(=O)c1c(O)c2ccccc2[nH]c1=O,15%,10µM*,4%,16%,136%
S=c1[nH]ccn1-c1ccccc1Cl,-14%,-10%,2%,?,8%
CCOC(=O)[C@@H]1[C@H]2COc3ccc(Br)cc3[C@@H]2N2C(=O)N(c3cccc(F)c3)C(=O)[C@@]12C,4%,?,-4%,18µM*,-7%
O=C(NCc1ccc(-c2nc3ccccc3s2)cc1)c1ccco1,-16%,1%,-2%,4%,-8%
Cc1ccccc1CN(C)C(C)C(=O)Nc1ccccc1F (centres undefined),?,8.9µM*,14%,8%,0%
COc1ccc(CNc2nc3c(-c4ccc(C)cc4)nnn3c3ccccc23)cc1,/,9%,0%,/,2%
Cc1ccnc(NCc2cccc3ccccc23)c1,?,?,16%,16µM*,17%
COc1ccc(N(CC(=O)NC(C)c2ccccc2)S(=O)(=O)c2c(C)noc2C)cc1 (centres undefined),7%,8.9µM*!,-2%,-5%,-14%
CCCNC(=O)C1CCC(Cn2c(=O)c3sccc3n(CC(=O)N3CCC(C)CC3)c2=O)CC1 (centres undefined),/,3%,/,/,-9%
COc1ccc2c(c1)O[C@@H](c1cccc(C(F)(F)F)c1)[C@H](OC(=O)NC1CCCC1)C2=O,3%,/,/,-16%,/
CCNC(=S)NCc1ccc2c(c1)OCO2,-18%,19%,-1%,-31%,-10%
COc1ccc(-c2n[nH]c(=S)n2-c2ccccc2C)cc1,6.3µM*,-1%,0%,5.6µM*,?
CC(C)(C)NC(=S)N/N=C\c1ccc(-c2ccc([N+](=O)[O-])cc2)o1,?,8%,13%,?,3%
COc1ccc(C2CC(c3ccccc3)=NN2c2ccc(C(N)=O)cc2)cc1 (centres undefined),-4%,?,-6%,42%,406%
CC(Oc1ccc(Br)cc1)C(=O)Nc1ccc(S(=O)(=O)N(C)C2CCN(C)CC2)cc1 (centres undefined),/,2.8µM*,-4%,/,-12%
O=C(c1ccc(N2CCCCC2)c([N+](=O)[O-])c1)N1CCN(c2ccccn2)CC1,?,?,19%,?,-2%
FC(F)(F)c1ccccc1-c1nccc(NCc2ccccc2)n1,11%,/,/,13%,/
O=C1OC2C(O)C(O)OC2C1O (centres undefined),/,/,2%,/,/
COc1cccc(NC(=O)Cn2nc(C)c3c(C)n(-c4ccccc4)nc3c2=O)c1,/,-12%,/,/,-2%
